According to PubChem BioAssay (Tox21):
“And” between values parts separate entries of the source, which are not always exact repeats. Equal values may be shown once. Results filed as inconclusive are left out. Entries that show only a call come without a potency. The source made the active and inactive calls. The call rests on the fitted dose curve; in most records, active means well fitted curve in the direction sought with a large enough effect in the repeat runs; inconclusive means weak or mixed curves; inactive means no such curve, though single readings can be large; an effect the other way counts as inactive or inconclusive.

The molecules below were run against Cytochrome P450 1A2 (Homo sapiens) (UniProt P05177) (assay: Cytochrome P450 Family 1 Subfamily A Member 2 (CYP1A2) small molecule antagonists: luciferase reporter qHTS assay (AID 1671199)). Details: P450-Glo CYP1A2 enzyme, luciferin luminescence, 1 h; series mostly up to 115 µM.
Method in brief: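 P450-Glo CYP1A2, 1536-well qHTS: enzyme/proluciferin substrate + cpd (DMSO), 10 min RT; NADPH regen, 1 h RT; detection reagent, 20 min; luminescence, RLU.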
Further: nearly all actives have a fitted effect of over 50% in size.
Potency means the concentration at half of the fitted maximal effect.

Chain of Cytochrome P450 1A2 (Homo sapiens) (P05177 whole entry, looked up): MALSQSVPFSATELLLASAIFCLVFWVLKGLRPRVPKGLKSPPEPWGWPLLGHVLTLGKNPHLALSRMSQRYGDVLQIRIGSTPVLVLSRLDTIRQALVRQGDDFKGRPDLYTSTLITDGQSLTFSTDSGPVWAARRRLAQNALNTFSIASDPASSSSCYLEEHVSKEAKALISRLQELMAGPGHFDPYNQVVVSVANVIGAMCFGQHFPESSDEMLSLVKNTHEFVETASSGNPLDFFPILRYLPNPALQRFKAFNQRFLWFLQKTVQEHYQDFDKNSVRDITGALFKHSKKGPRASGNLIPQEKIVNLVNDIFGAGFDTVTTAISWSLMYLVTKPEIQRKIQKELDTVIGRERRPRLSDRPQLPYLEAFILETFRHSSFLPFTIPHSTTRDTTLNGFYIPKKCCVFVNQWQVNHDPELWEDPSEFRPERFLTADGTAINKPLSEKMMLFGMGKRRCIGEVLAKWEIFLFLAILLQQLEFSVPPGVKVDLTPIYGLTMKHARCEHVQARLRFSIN

Row | Structure (SMILES) | Potency
1 | N#Cc1ccc(O)cc1 | inactive
2 | CS(=O)(=O)c1ccc(C(=O)C2C(=O)CCCC2=O)c([N+](=O)[O-])c1 | 50.3 µM (active)
3 | CC(C)CCCCCCCOP(=O)(Oc1ccccc1)Oc1ccccc1 | 28.4 µM (active)
4 | Nc1ccc(Cc2ccc(N)c(Cl)c2)cc1Cl | 27.3 µM (active)
5 | CC(=[OH+])/C=C(/C)[O-].CC(=[OH+])/C=C(\C)[O-].CC(=[OH+])/C=C(\C)[O-].[Fe] | inactive
6 | CCOC(=O)OC1=C(c2cc(C)ccc2C)C(=O)NC12CCC(OC)CC2 (stereo unspecified) | 44.8 µM (active)
7 | Cn1cc(C2=C(c3cn(C4CCN(Cc5ccccn5)CC4)c4ccccc34)C(=O)NC2=O)c2ccccc21 | inactive
8 | CC[C@H]1C[C@@H]2C[C@H]3c4[nH]c5ccc(OC)cc5c4CCN(C2)[C@@H]13 | 44.1 µM (active)
9 | Nc1ccc(Cl)cc1C(=O)c1ccccc1 | 15.9 µM (active)
10 | CC(C)(C)c1ccc(CSc2cnn(C(C)(C)C)c(=O)c2Cl)cc1 | 25.2 µM (active)
11 | Nc1ccccc1C(=O)Oc1ccc2ccccc2c1 | 14.2 µM (active)
12 | Clc1ccc(-c2ccccc2)cc1 | 39.9 µM (active)
13 | CC(C)(C)c1cc([N+](=O)[O-])cc(C(C)(C)C)c1O | 31.7 µM (active)
14 | C[C@@H](Oc1ccc(Cl)cc1Cl)C(=O)O | inactive
15 | COc1ccc(OC)c(C=O)c1 | 28.3 µM (active)
16 | SCc1ccco1 | 35.6 µM (active)
17 | Cc1cc(C)c(C2=C(OC(=O)CC(C)(C)C)C3(CCCC3)OC2=O)c(C)c1 | inactive
18 | c1ccc(Nc2ccc3ccccc3c2)cc1 | 3.54 µM (active) and 3.56 µM (active)
19 | CC(=O)/C=C/c1ccc2c(c1)OCO2 | 0.226 µM (active)
20 | CCCN(CCC)CCc1c[nH]c2ccccc12 | 27.9 µM (active)
21 | CC(C)Oc1cccc(NC(=O)c2ccccc2C(F)(F)F)c1 | 10.6 µM (active)
22 | OC(Cc1ccccc1Cl)(Cn1cncn1)C1(Cl)CC1 (stereo unspecified) | 0.796 µM (active)
23 | CCOCn1c(-c2ccc(Cl)cc2)c(C#N)c(Br)c1C(F)(F)F | 0.633 µM (active)
24 | CCN(CC)C(=S)[S-].CCN(CC)C(=S)[S-].[Zn+2] | inactive
25 | COP(=S)(OC)Oc1cc(Cl)c(Br)cc1Cl | 11.2 µM (active)
26 | [CH3][Hg][Cl] | inactive
27 | Oc1ccc(C(c2ccc(O)cc2)(C(F)(F)F)C(F)(F)F)cc1 | inactive

The molecules below were run against Voltage-gated inwardly rectifying potassium channel KCNH2 (Homo sapiens) (UniProt Q12809) (assay: Human Ether-a-go-go-Related Gene (hERG) channel small molecule antagonists: fluorescence cell-based qHTS assay (AID 1671200)). Details: hERG-U2OS cells, FluxOR thallium flux fluorescence; series mostly up to 76.8 µM.
Method in brief: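 Thallium flux as potassium surrogate: FluxOR II dye loaded 1 h at room temperature into hERG-expressing U2OS cells, then stimulus buffer added after 10 min. Kinetic 480 nm excitation/540 nm emission read, 2 min.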

Chain of Voltage-gated inwardly rectifying potassium channel KCNH2 (Homo sapiens) (Q12809 whole entry, looked up): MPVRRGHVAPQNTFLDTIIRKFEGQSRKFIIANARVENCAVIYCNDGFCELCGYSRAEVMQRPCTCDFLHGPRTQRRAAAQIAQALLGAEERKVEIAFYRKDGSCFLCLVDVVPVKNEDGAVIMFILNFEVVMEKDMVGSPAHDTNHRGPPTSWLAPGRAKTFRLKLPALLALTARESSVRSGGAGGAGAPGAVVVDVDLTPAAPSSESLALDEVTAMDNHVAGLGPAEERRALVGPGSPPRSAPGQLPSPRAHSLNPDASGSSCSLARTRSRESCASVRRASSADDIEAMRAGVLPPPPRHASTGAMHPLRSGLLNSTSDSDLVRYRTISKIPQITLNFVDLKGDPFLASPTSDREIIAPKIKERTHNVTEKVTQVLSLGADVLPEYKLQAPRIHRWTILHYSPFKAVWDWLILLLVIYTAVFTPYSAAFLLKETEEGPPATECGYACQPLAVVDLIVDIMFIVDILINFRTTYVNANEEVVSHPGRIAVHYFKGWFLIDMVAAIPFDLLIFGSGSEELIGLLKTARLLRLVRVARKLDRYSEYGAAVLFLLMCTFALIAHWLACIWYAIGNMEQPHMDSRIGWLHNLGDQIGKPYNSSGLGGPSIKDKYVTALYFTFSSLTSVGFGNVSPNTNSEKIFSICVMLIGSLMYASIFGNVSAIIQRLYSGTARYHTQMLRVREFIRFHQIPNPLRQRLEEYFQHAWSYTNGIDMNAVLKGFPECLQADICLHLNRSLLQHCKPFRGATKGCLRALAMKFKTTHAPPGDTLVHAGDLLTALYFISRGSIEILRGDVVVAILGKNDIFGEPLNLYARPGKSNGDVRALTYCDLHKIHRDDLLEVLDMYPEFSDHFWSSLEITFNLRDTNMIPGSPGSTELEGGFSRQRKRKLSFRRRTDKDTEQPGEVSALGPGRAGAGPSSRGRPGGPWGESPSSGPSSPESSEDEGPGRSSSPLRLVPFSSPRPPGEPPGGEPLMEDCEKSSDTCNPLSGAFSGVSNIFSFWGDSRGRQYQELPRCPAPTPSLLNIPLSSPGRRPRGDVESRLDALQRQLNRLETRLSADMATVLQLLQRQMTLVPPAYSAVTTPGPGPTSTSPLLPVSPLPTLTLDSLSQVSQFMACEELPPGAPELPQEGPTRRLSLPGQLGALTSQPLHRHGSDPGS

Row | Structure (SMILES) | Potency
28 | N#Cc1ccc(O)cc1 | inactive
29 | CS(=O)(=O)c1ccc(C(=O)C2C(=O)CCCC2=O)c([N+](=O)[O-])c1 | inactive
30 | Nc1ccc(Cc2ccc(N)c(Cl)c2)cc1Cl | inactive
31 | CC(=[OH+])/C=C(/C)[O-].CC(=[OH+])/C=C(\C)[O-].CC(=[OH+])/C=C(\C)[O-].[Fe] | inactive
32 | CCC(C)(C)C(=O)OC1=C(c2ccc(Cl)cc2Cl)C(=O)OC12CCCCC2 | inactive
33 | ClCc1ccc(Cl)cc1Cl | inactive
34 | O=C(O)COc1nc(Cl)c(Cl)cc1Cl | inactive
35 | COc1ccc([N+](=O)[O-])cc1O | inactive
36 | C[C@@H](Oc1ccc(Cl)cc1Cl)C(=O)O | inactive
37 | COc1ccc(OC)c(C=O)c1 | inactive
38 | SCc1ccco1 | inactive
39 | Cc1cc(C)c(C2=C(OC(=O)CC(C)(C)C)C3(CCCC3)OC2=O)c(C)c1 | inactive
40 | c1ccc(Nc2ccc3ccccc3c2)cc1 | inactive
41 | CC(=O)/C=C/c1ccc2c(c1)OCO2 | inactive
42 | CC(C)Oc1cccc(NC(=O)c2ccccc2C(F)(F)F)c1 | 50.4 µM (active)
43 | CCN(CC)C(=S)[S-].CCN(CC)C(=S)[S-].[Zn+2] | 8.63 µM (active)
44 | [CH3][Hg][Cl] | 24.5 µM (active)
45 | Oc1ccc(C(c2ccc(O)cc2)(C(F)(F)F)C(F)(F)F)cc1 | 43.4 µM (active)

Each molecule was assayed against Cytochrome P450 3A4 (Homo sapiens) (UniProt P08684) (assay: Cytochrome P450 Family 3 Subfamily A Member 4 (CYP3A4) small molecule antagonists: luciferase reporter qHTS assay (AID 1671201)). Details: P450-Glo CYP3A4 enzyme, luciferin luminescence, 1 h; series mostly up to 115 µM.
Method in brief: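 Recombinant human CYP3A4 converts a proluciferin substrate to luciferin over 1 h at room temperature after NADPH regeneration solution is added (compound preincubated 10 min); detection reagent stops reaction, luminescence read 20 min later as relative units.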

Chain of Cytochrome P450 3A4 (Homo sapiens) (P08684 whole entry, looked up): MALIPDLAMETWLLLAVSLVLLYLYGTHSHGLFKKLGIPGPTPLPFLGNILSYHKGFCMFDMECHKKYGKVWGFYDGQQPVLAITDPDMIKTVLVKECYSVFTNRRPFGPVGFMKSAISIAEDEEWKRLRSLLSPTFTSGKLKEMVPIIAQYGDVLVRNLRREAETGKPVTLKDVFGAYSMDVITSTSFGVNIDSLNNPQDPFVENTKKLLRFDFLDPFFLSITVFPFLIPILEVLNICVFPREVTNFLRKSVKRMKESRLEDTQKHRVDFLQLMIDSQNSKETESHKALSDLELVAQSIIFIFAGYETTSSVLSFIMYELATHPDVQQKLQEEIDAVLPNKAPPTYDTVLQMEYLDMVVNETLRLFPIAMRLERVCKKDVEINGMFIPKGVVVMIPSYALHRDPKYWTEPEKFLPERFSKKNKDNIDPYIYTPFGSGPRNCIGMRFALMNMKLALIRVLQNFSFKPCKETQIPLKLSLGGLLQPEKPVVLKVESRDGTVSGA

Row | Structure (SMILES) | Potency
46 | FC(Cl)(Cl)Cl | inactive
47 | Cn1cc(C2=C(c3cn(C4CCN(Cc5ccccn5)CC4)c4ccccc34)C(=O)NC2=O)c2ccccc21 | inactive
48 | CCC(C)(C)C(=O)OC1=C(c2ccc(Cl)cc2Cl)C(=O)OC12CCCCC2 | 14.2 µM (active)
49 | ClCc1ccc(Cl)cc1Cl | inactive
50 | Clc1ccc(-c2ccccc2)cc1 | inactive
51 | COc1ccc([N+](=O)[O-])cc1O | inactive
52 | Clc1ccc(Oc2ccccc2)cc1 | inactive
53 | COc1ccc(OC)c(C=O)c1 | inactive
54 | CCCN(CCC)CCc1c[nH]c2ccccc12 | inactive
55 | C[CH2][Hg][N]1C(=O)C2C(C1=O)C1(Cl)C(Cl)=C(Cl)C2(Cl)C1(Cl)Cl (stereo unspecified) | 13.5 µM (active)
56 | [CH3][Hg][Cl] | 39.8 µM (active)
